# Target: AMP-activated protein kinase, AMPK (Homo sapiens) (UniProt P54646+O43741+P54619+Q9UGJ0+Q9Y478+Q13131+Q9UGI9)
# Assay: AMP-dependent Kinase enzyme assay. An in vitro enzyme assay that detects ADP turnover that is directly proportional to AMPK activity. This uses naive AMPK that is activated during the assay with MK-8722
# Format: functional
# Set-up: scale not given: direction of the effect not stated beside the values
# Details: 30 µM
row,Compound,Percent Effect [%]
1,Cc1ccnc(NC(=O)c2ccc(Br)o2)c1,5.24
2,Cc1ccc(-c2nc(CN3CCOCC3)no2)cc1N1CCNC1=O,7.88
3,CN1CC2(CCN(CCCOCc3ccccc3)CC2)OC1=O,2.54
4,O=C(Nc1cccnc1)NC1CCN(c2ccccc2OC(F)F)C1 (stereo not given),0.675
5,COc1ccc(C(=O)N2C[C@@H](O)[C@H](NCCc3ncccc3C)C2)cc1,-1.16
6,Cc1cccn2cc(CNS(=O)(=O)N3CCOCC3)nc12,4.51
7,CCS(=O)(=O)NCC(=O)N1CCC(c2cc3ccccc3[nH]2)CC1,6.95
8,O=C(Nc1ccccn1)NC1CCN(c2ccccc2OC(F)F)C1 (stereo not given),-0.894
9,CCc1nc(C)c(CN2CCOC(Cc3ccccc3Cl)C2)[nH]1 (stereo not given),-2.77
10,CC1CCC(O)(CSc2nnnn2C)CC1 (stereo not given),3.45
11,CCc1cc(=O)[nH]c(-c2ccc(NCCC(C)O)nc2)n1 (stereo not given),-6.17
12,Cc1nc(CN2CCN(c3cc(CCN)ncn3)CC2)cs1,-0.86
13,Cc1ccc(N2CCC(CCN3CCCC3=O)CC2)nn1,-7.57
14,Cn1cnnc1C1CCN(c2nc3ccccc3o2)CC1,1.68
15,Cc1[nH]nc(CCC(=O)N2C[C@H]3CC[C@@H]2CN(C(=O)N(C)C)C3)c1C,0.209
16,CC(C)c1nnc(CN2CCCc3ccc(S(N)(=O)=O)cc32)o1,0.503
17,CNC(=O)Cc1ccc(NC(=O)NCc2ncc(C)s2)cc1,-2.7
18,CCc1ncc2c(n1)CN(c1cc(NCCO)nc(N)n1)C2,-219
19,Cc1ncc(C(=O)N2CCOC(C(=O)N3CCCCCC3)C2)c(C)n1 (stereo not given),-3.31
20,Cc1nc(O)cc(C2(C)CCCNC2)n1 (stereo not given),19.4

row,Compound,Percent Effect [%]
1,O=C(Cc1c[nH]c(=O)[nH]c1=O)N1CCCCC1CCc1cccc(O)c1 (stereo not given),1.27
2,COCCCC1(CO)CCCN(C(=O)c2cnc3c(c2)CCCC3)C1 (stereo not given),-2.32
3,CC1(c2ncc(CN3CCN(c4ccccn4)CC3)cn2)CCCCO1 (stereo not given),5.55
4,O=C(Nc1ccc(-n2ccc(C(=O)O)n2)cc1)c1ccccc1,4.07
5,Cc1cc(C(=O)NCCN2CCC(C)CC2)nn1C(C)(C)C,5.48
6,Nc1cc(-c2c[nH]nc2C2CCN(C(=O)C3CCCC3)C2)ccn1 (stereo not given),-6.9
7,Cc1ccccc1Cc1nc(CSc2nnc(N)n2C)no1,2.88
8,CN(CC(O)C(F)(F)F)C(=O)Nc1cccc(C(F)F)c1 (stereo not given),-0.316
9,CNC(=O)CCOC(=O)c1cccc(-n2ccc(C(F)(F)F)n2)c1,3.59
10,CCCN(CCC)C(=O)c1cnn(C)c1C,3.84
11,COc1ccc(CN2C[C@@H]3CC[C@H](C2)N(S(C)(=O)=O)C3)cc1,12.6
12,Cc1nccn1-c1ccc(C(=O)NCC(F)(F)F)nn1,-3.73
13,CS(=O)(=O)N1CCN(C(=O)c2cncs2)CC(C(N)=O)C1 (stereo not given),9.41
14,O=S(=O)(NCCCn1cccn1)c1ccc2c(c1)CCC2,12.2
15,c1csc(CN(Cc2ccsc2)CC2CCCO2)n1 (stereo not given),5.59
16,CCc1n[nH]c(C(=O)NCCn2ccnc2C)c1C,-2.67
17,CCOCCC(=O)Nc1cccc(Cl)c1C(N)=O,1.82
18,CCCc1ccc(CN2CCC3(CCC(=O)N(CCCOC)C3)CC2)o1,4.14
19,CCC(NC(=O)c1cnc(N(C)C)nc1C)c1ccc(S(C)(=O)=O)cc1 (stereo not given),-4.95
20,Cc1cc(CNC(=O)N2CCOC(c3ccccc3Cl)C2)no1 (stereo not given),-7.62

# From ChEMBL document CHEMBL3988442, “University of Dundee, Small-Polar-MMV Screening Library” (2021)
